High-throughput results deposited in PubChem BioAssay by National Center for Advancing Translational Sciences (NCATS).
A selection: hits, their analogues and other compounds. The true share with any hit is near 1.9%.
ALOX15 inhib: inhibitors of human 15-lipoxygenase (ALOX15). P16050. purified 15hLO-1, xylenol orange hydroperoxide absorbance. Potency, µM (top dose mostly 57.1 µM), inactives show top-dose activity change, negative = inhibition, most hits filed as inhibitors. actives 1.4% (n = 74,000). AID 887; note: potency is the fitted concentration of half-maximal effect; % is set by controls: 0 for no effect and ±100 for the full control effect; nearly all actives have a fitted effect of over 55% in size
Target sequence (P16050 whole entry, looked up): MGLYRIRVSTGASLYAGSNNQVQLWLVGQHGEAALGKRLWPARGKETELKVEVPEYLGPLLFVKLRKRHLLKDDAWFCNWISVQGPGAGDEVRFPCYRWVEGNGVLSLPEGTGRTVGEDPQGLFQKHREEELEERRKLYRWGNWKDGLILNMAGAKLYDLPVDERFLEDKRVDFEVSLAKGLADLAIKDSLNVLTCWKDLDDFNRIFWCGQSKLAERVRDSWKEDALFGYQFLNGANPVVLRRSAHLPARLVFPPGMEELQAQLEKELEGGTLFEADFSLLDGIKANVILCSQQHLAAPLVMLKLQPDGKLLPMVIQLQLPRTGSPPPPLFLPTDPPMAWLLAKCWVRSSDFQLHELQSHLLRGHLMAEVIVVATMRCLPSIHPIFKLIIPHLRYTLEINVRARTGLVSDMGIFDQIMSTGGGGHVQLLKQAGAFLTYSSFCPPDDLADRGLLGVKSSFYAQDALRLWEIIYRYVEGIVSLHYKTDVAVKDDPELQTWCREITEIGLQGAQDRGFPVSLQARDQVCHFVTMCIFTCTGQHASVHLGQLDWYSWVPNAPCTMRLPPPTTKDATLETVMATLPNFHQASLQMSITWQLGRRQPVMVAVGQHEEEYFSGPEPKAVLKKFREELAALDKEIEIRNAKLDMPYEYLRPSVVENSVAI
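Compounds were preincubated 15 min at room temperature with 40 nM purified human enzyme (25 mM Hepes pH 7.5, 0.01% Triton X-100); 50 uM arachidonic acid reacted 6 min. Fe-xylenol orange detection, 30 min, absorbance ratio 573/405 nm.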
BRCT PPI green: blocks human BRCA1 BRCT binding to phosphopeptide, green readout; P38398; BRCA1 BRCT-phosphopeptide binding, green fluorescence polarization; Potency, µM (highest dose often 76.9 µM), without a hit: top-dose activity change, negative = inhibition, usual class: inhibitors; actives 0.05% (n = 75,000); AID 875;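 note: potency is the fitted concentration of half-maximal effect; plate controls were peptide without protein for full effect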
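Fluorescence polarization: His-tagged BRCT (~35 kDa BRCA1 C-terminus, 250 nM) bound to 100 nM fluorescein-labeled phosphorylated 10-aa BACH1 peptide, pH 7.3 phosphate buffer with DTT and Tween 20. Compounds incubated 12 min at room temperature; inhibition read as lowered polarization.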
BRCT inh red: inhibitors of human BRCA1 BRCT-phosphoprotein interaction (red fluorophore); P38398; BRCT-phosphopeptide binding, red fluorescence polarization; Potency, µM (top dose mostly 76.9 µM), inactives show top-dose activity change, negative = inhibition, usual class: inhibitors; actives 0.03% (n = 75,000); note: % is set by controls: 0 for no effect and ±100 for the full control effect
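Fluorescence polarization: 100 nM His-tagged BRCA1 BRCT with 100 nM TAMRA-labelled phospho-BACH1 decapeptide, phosphate buffer pH 7.3 with 150 mM NaCl, DTT, 0.01% Tween 20; 12 min RT. Binding inhibition seen as FP decrease.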
Hsp90 Hop PPI: changes Hsp90-Hop TPR2A binding signal, up or down; actives 0.44% (n = 71,000); Potency, µM (top dose mostly 57 µM), without a hit: at the top dose activity change, negative = inhibition; AlphaScreen TPR2A-His6 binding biotin-Hsp90 C-terminal peptide; active = well fitted curve in either direction with a large enough effect; inconclusive = small, poorly fitted or top-dose-only effect, or another doubt; note: potency is the fitted concentration of half-maximal effect; % is set by controls: 0 for no effect and ±100 for the full control effect
DNA Pol III inh: inhibitors of bacterial DNA polymerase III holoenzyme | AID 603 | actives 0.25% (n = 71,000) | Potency, µM (doses to about 57.1 µM), for inactives: at the top dose activity change, negative = inhibition | reconstituted DNA polymerase III holoenzyme replication, biochemical; note: potency is the fitted concentration of half-maximal effect; % is set by controls: 0 for no effect and ±100 for the full control effect
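Reconstituted *E. coli* holoenzyme (0.35 nM Pol III, 1 nM beta, 154 nM SSB, 2 nM primase) was preincubated with compound for 15 min at RT. Synthesis on 1.4 nM ssM13Gori ran 35 min, then was stopped with PicoGreen/EDTA and read as dsDNA fluorescence.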
YjeE inh: displaces an ADP probe from E. coli YjeE (TsaE). Potency, µM. P0AF67. actives 0.05% (n = 71,000). purified YjeE enzyme, qHTS inhibition assay
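Fluorescence polarization of a BODIPY Texas Red–ADP probe (2 uM) bound to purified YjeE (10 uM) was read after 15 min room-temperature incubation with compounds. Loss of polarization marks inhibitors; ADP serves as titrated control.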
Starred values were filed as active, the others as inactive; i = inactive; ? = inconclusive; . = no result shown; ! = not active in a repeat; [ ] = another dose, or the depositor's remark. Unless noted, calls come from the whole dose curve; as a rule, active = well fitted curve in the direction sought with a large enough effect; inconclusive = small, poorly fitted or top-dose-only effect, or another doubt; inactive = no such curve, though single readings can be large; an effect the other way counts as inactive or inconclusive.

SMILES	ALOX15 inhib	BRCT PPI green	BRCT inh red	Hsp90 Hop PPI	DNA Pol III inh	YjeE inh
Oc1ccc(CN2CCN(Cc3ccccc3)CC2)c2cccnc12	59%	0%	1%	4µM*	-1%	i
Nc1c(S(=O)(=O)O)cc(S(=O)(=O)O)c2ccc(N=Nc3ccccc3)c(O)c12	8%[11.4 µM]	-3%[15.4 µM]	0%[15.4 µM]	?	-4%[11.4 µM]	i
CC(=O)c1cccc(NC(=O)Nc2cc3sccc3n2C)c1	16µM*	-2%	-4%	-21%	-6%	i
CN(C)c1ncc2nc(-c3ccccc3)c(=O)n(C3CC3)c2n1	?	-9%	-1%	20µM*	-11%	i
Cc1cccc(-c2noc(CCc3ccccc3)n2)c1	-2%	-2%	-1%	32µM*	-3%	i
O=C(O)CCCCCC[C@@H]1C(=O)NC(=O)N1CC[C@@H](O)C1CCCCC1	.	.	.	-9%	-6%	i
N#Cc1ccc(OCc2nnc(SCC(=O)N3CCCc4ccccc43)n2-c2ccccc2)cc1	2.5µM*	-1%	0%	-4%	-9%	i
CCOC(=O)Nc1ccc2c(c1)Nc1ccccc1S2	32µM*	-2%	0%	?	5%	i
CC(=O)C1=C(C)NC(SCC(=O)c2ccc(Cl)c(Cl)c2)=C(C#N)C1c1ccco1 (configuration not stated)	13µM*	3%	4%	-12%	-12%	i
CCCN1CCN(CCCNC(=O)c2cc3c(=O)n(C)c4ccccc4c3n2C)CC1	-3%	1%	-2%	-3%[2.3 µM]	-11%	i
CN(C)c1ccc(-c2cc(-n3ccnc3)ncn2)cc1	?	0%	-1%	-9%	-10%	i
CCCN1C(=O)c2cc(C(=O)NCc3cccs3)ccc2C1O (configuration not stated)	-9%	-1%	0%	-2%[2.3 µM]	-1%	i
CC[C@]1(O)C[C@H]2CN(CCc3c([nH]c4ccccc34)[C@](C(=O)OC)(c3cc4c(cc3OC)N(C)[C@@H]3[C@](O)(C(=O)OC)[C@H](OC(C)=O)[C@]5(CC)C=CCN6CC[C@]43[C@@H]65)C2)C1	?	-3%	1%	-8%	-8%	i
O=C(Cc1nc2ccccc2s1)c1ccc(O)cc1O	16µM*	4%	-3%	-1%	-6%	i
CC(=O)C1=C(C)NC(SCSc2ccccc2)=C(C#N)C1c1cccnc1 (configuration not stated)	0.32µM*	2%	0%	8%	-1%	i
Cc1cc(-c2ccc(N=Nc3cc(S(=O)(=O)O)c4ccccc4c3N)c(C)c2)ccc1N=Nc1cc(S(=O)(=O)O)c2ccccc2c1N	0.4µM*	-8%	-10%	1.3µM*	?	i
CS(=O)(=O)N1CCC2(CC1)CN(C(=O)Nc1ccccc1)C2	0.5µM*	0%	0%	1%	-9%	i
O=C(c1cc(-c2ccco2)on1)N1CCc2ccccc2C1	16µM*	3%	0%	-14%	0%	i
C[C@]12C=CC(=O)C=C1CC[C@@H]1[C@H]3C[C@@H](O)[C@](O)(C(=O)CO)[C@]3(C)C[C@H](O)[C@]12F	.	.	.	-6%	-3%	i
COc1ccc2ccccc2c1C(O)c1nccn1C (configuration not stated)	?	13µM*	?	-4%	48%	i
COc1ccc(-n2c(Cc3cccn3C)nnc2SCC(=O)N2CCCc3ccccc32)cc1	13µM*	4%	0%	-16%	-1%	i
C/C(=C\CO)CCC(C)CCCC(C)CCCC(C)C (configuration not stated)	-5%	0%	1%	.	.	.
CCCCc1cc(=O)oc2cc(C)c(CN3CCCC3)c(O)c12	13µM*	3%	-5%	-9%	-10%	i
S=C(S)O[C@@H]1C[C@@H]2C[C@H]1[C@@H]1CCC[C@H]21	25µM*!	-2%	-1%	-10%	-8%	i
N#Cc1c(N2CCCC2)nc(N)c2c(N)nc(N3CCCC3)cc12	-6%	5%	-4%	25µM*	0%	i
SMILES	ALOX15 inhib	BRCT PPI green	BRCT inh red	Hsp90 Hop PPI	DNA Pol III inh	YjeE inh
CCC(c1nnnn1Cc1ccco1)N(Cc1cc2cc(C)cc(C)c2[nH]c1=O)CC1CCCO1 (configuration not stated)	10µM*	-4%	-1%	-3%	-2%	i
Cn1c(C(=O)NCCCN2CCCCCC2)cc2c(=O)n(C)c3ccccc3c21	6%	7%	-2%	-5%[2.3 µM]	7.9µM*	i
O=C(Nc1cccc(Br)c1)c1ccn[nH]1	10µM*	1%	-1%	2%	-2%	i
COc1ccccc1OC[C@H](O)CN1CCN(CC(=O)Nc2c(C)cccc2C)CC1	11%	-2%	-1%	1%	15%	i
c1ccc(-c2cnc(CSc3ncnc4sccc34)o2)cc1	16µM*	3%	-11%	5%	?	i
Cc1ccc2[nH]c3c(=O)n(CCCN4CCOCC4)cnc3c2c1	-4%	2%	1%	1%	-3%	i
COc1ccc(-c2csc3c2[N+]2=CCC=C2C3=O)cc1	-2%[11.4 µM]	-1%[15.4 µM]	0%[15.4 µM]	-11%[11 µM]	-7%[11.4 µM]	i
O=C(Nc1nc(-c2ccco2)cs1)c1ccccc1	16µM*	3%	0%	-11%	-4%	i
Cc1ccc2c(c1)c1c(n2CC(O)Cn2c(C)nc3ccccc32)C(=O)CCC1 (configuration not stated)	-2%	0%	0%	-3%[2.3 µM]	-5%	i
c1ccc(CNCCN2CCNCC2)nc1	70%	-4%	-2%	4µM*	3%	i
O=C(Nc1ccc2c(c1)OCO2)N1CCOCC1	-1%	-1%	0%	-2%	0%	i
O=C(c1cccnc1)N1CCCc2ccccc21	-5%[11.4 µM]	-1%	-2%	-6%[11 µM]	4%[11.4 µM]	i
N#C/C(=C\c1ccc(O)c(O)c1)C(=O)NCCc1ccccc1	6.3µM*	-1%	-1%	?	-2%	i
CC1CCN(c2nc(-c3ccco3)c3c(c2C#N)CC(C)(C)OC3)CC1	-19%	3%	-1%	25µM*	-5%	i
N#Cc1c(N)nc2c(c1-c1ccco1)CCCCC2	-4%	0%	1%	-2%	-1%	i
CCOC(=O)N1CCC(NC(=O)C(CC(C)C)NC(=O)C2CCCCC2)CC1 (configuration not stated)	16µM*	0%	0%	-2%	-3%	i
CN(C)c1ccc2c(c1)OC(N)=C(C#N)C2c1cccc(F)c1 (configuration not stated)	13µM*	11%	1%	-12%	0%	i
CCOc1cccc(C=Nc2cc(C)cc(C)c2O)c1O	10µM*	1%	-1%	-7%	-5%	i
